Assay [1] is described as follows: NCI Yeast Anticancer Drug Screen. Data for the rad50 strain (AID 155).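 Also: 0% = growth of vehicle-only cultures of the same strain.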 As to conditions: S. cerevisiae rad50 strain growth inhibition; at 50.0 µM; stronger effect = higher value. The method in brief: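 A DNA repair-deficient yeast mutant serves as the test organism; compound-induced growth inhibition is calculated against vehicle-treated cells.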
A short description of assay [2]: NCI Yeast Anticancer Drug Screen. Data for the mec2-1 strain (AID 157). As to conditions: S. cerevisiae mec2-1 strain, at 50.0 µM, stronger effect = higher value. An outline of the steps: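 Using mec2-1 yeast: add compound, measure growth, express inhibition versus vehicle-treated cultures.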
A short description of assay [3]: NCI Yeast Anticancer Drug Screen. Data for the sgs1 mgt1 strain (AID 161).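 Also: 0% = growth of cultures given vehicle only.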 The conditions noted are these: S. cerevisiae sgs1 mgt1 strain, at 50.0 µM, stronger effect = higher value. An outline of the steps:
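Growth of a repair-deficient yeast mutant was monitored after compound treatment and expressed as inhibition relative to vehicle-treated cultures.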

Assay [4] in a line: NCI Yeast Anticancer Drug Screen. Data for the cln2 rad14 strain (AID 165).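 Also: 0% = growth equal to vehicle treated cultures.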 The conditions noted are these: S. cerevisiae cln2 rad14 strain, at 50.0 µM, stronger effect = higher value. An outline of the steps:
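Yeast strain cln2 rad14, bearing defects in cell cycle control and DNA repair, serves as the test system; values reflect growth inhibition compared with vehicle.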

The nature of assay [5]: NCI Yeast Anticancer Drug Screen. Data for the bub3 strain (AID 167). The conditions noted are these: S. cerevisiae bub3 mutant strain, at 50.0 µM, stronger effect = higher value. An outline of the steps:
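Inhibition values come from growth of compound-treated mutant yeast normalised to vehicle-treated controls.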

Assay [6] in a line: NCI Yeast Anticancer Drug Screen. Data for the mlh1 rad18 strain (AID 175). The conditions noted are these: S. cerevisiae mlh1 rad18 strain growth inhibition; at 50.0 µM; stronger effect = higher value. The method in brief:
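Steps: expose repair-defective yeast to compound; measure growth; express inhibition against vehicle-treated controls.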

Each structure is given as a SMILES string. About 79,000 compounds went through this panel and 15% of them were active in at least one assay; those are over-represented in the sample as a whole. Values without a mark were called inactive. The source made the active and inactive calls. Rule as the data show it: active = growth inhibition above about 70%; inactive = the rest. Where a SMILES comes first, the peptide text is derived from it. [ ]: non-standard residue; d: D form. The star is where a group is joined. ξ: configuration not given here. ξD = NC(CC(=O)O)C(=O)O; Boc = CC(C)(C)OC(=O)*; Aib = CC(C)(N)C(=O)O; OBn = c1ccc(CO*)cc1

On to `CCCc1c(O)c(=O)c2c(OC)cc(OC)c3c4c(OC)cc(OC)c5c(=O)c(O)c(CCC)c(c1c23)c54`, for which the growth inhibition is 86.1% (active) in assay [1]; 89.4% (active) in assay [2]; 81.3% (active) in assay [3]; 84.5% (active) in assay [4]; 75.8% (active) in assay [5]; 89% (active) in assay [6].

Regarding `COc1ccc(CCNC(=O)CCC2CCN(CCc3ccc(OC)c(OC)c3)CC2)cc1OC`, the growth inhibition in assay [1] is 16.2%; in assay [2], -2.05%; in assay [3] it was 1.65%; in assay [4], 22.4%; in assay [5] it was -1.5%; in assay [6] it was 3.6%.

On to `CC(=O)CC(=O)C(C)C.[Cu+2]`, for which the growth inhibition was -7.6% in assay [1]; -15.9% in assay [2]; -17.1% in assay [3]; -17.9% in assay [4]; -21.5% in assay [5]; -17.4% in assay [6].

On to `COc1ccc(-c2cc(=O)c3c(O)cc(O)cc3o2)c(OC)c1OC`, for which the growth inhibition in assay [1] was -22.2%; in assay [2] it was -17.7%; in assay [3] it was -21.1%; in assay [4] it was 6.95%; in assay [5] it was -26.6%; in assay [6] it was 4.05%.

`CC1=C/C(=N\N(C)C)C(C(O)(C(F)(F)F)C(F)(F)F)C(C)(C)C1` (stereo unspecified): the growth inhibition was 4.75% in assay [1]; -19.1% in assay [2]; -10.4% in assay [3]; 9.35% in assay [4]; -14.7% in assay [5]; -13% in assay [6].

Consider `CC(=O)OCC(=O)O[C@@H]1[C@H]2[C@@H](OC(=O)c3ccccc3)[C@@H](C)C[C@]2(O)[C@H](OC(C)=O)[C@@]2(C)C[C@]1(OC(C)=O)C[C@H]1C(=O)C(C)(C)[C@@H](OC(C)=O)[C@@H]12`, for which the growth inhibition in assay [1] was -7.35%; in assay [2], 8.2%; in assay [3], -0.3%; in assay [4] it was -15.3%; in assay [5], 0.3%; in assay [6] it was -17.8%.

With `ClC(=Nc1ccccc1)c1cc(N2CCOCC2)ccn1`, the growth inhibition in assay [1] is 24.1%; in assay [2], 11.1%; in assay [3], 13.3%; in assay [4] it was 8.35%; in assay [5] it was 19.1%; in assay [6], 14%.

As to `CN(N=O)C(=O)NC(C=O)C(O)C(O)C(O)CO` (stereo unspecified), the growth inhibition is 5.25% in assay [1]; -23.4% in assay [2]; 28.4% in assay [3]; 12.2% in assay [4]; 0.4% in assay [5]; 1.6% in assay [6].

In the case of `CC(C)(C)OC(=O)NC(CC(=O)OCc1ccccc1)C(=O)NC(C)(C)C(N)=O` (stereo unspecified) (Boc-[ξD](OBn)-[Aib]-NH2), the growth inhibition in assay [1] was 5.25%; in assay [2], 11.8%; in assay [3], 2%; in assay [4], 26.6%; in assay [5], 23.4%; in assay [6] it was -19.8%.

On to `COC1=C(O)C(=O)C(OC)=C(O)C1=O`, for which the growth inhibition in assay [1] is -19.5%; in assay [2], -8.65%; in assay [3] it was -13.5%; in assay [4], -1.4%; in assay [5], 9.75%; in assay [6], -19.6%.

Consider `CCCCCCCC/C=C\CCCCCCCC(=O)N(C)CC(=O)O`, for which the growth inhibition in assay [1] was 43.2%; in assay [2], 38.2%; in assay [3] it was 39.2%; in assay [4] it was 21.1%; in assay [5], 30.7%; in assay [6], 29.1%.

As to `O=C(Nc1ccccc1)OCC#CCOC(=O)Nc1ccccc1`, the growth inhibition was 27.4% in assay [1]; 11.7% in assay [2]; 17.6% in assay [3]; -60.5% in assay [4]; 2.45% in assay [5]; 11% in assay [6].

As for `C(=NC12CC3CC(CC(C3)C1)C2)C1CCCCC1`, the growth inhibition is -17.1% in assay [1]; -24.8% in assay [2]; 0.05% in assay [3]; 3% in assay [4]; 4.8% in assay [5]; -2.5% in assay [6].

Turning to `Cc1cc(=O)[nH]c2cc(NN)ccc12`, the growth inhibition was 10.2% in assay [1]; -3.85% in assay [2]; 4.85% in assay [3]; -4.35% in assay [4]; -0.45% in assay [5]; 8.55% in assay [6].

As for `Nc1nc2nc(C(=O)O)c(=S)[nH]c2c(=O)[nH]1`, the growth inhibition was 11.1% in assay [1]; 3.8% in assay [2]; 1.9% in assay [3]; -10.9% in assay [4]; 7.6% in assay [5]; -8.25% in assay [6].

For `CC(=O)N(CCC(C)C)c1ccccc1`, the growth inhibition in assay [1] was 10.6%; in assay [2], 11.6%; in assay [3], -0.75%; in assay [4], -43.9%; in assay [5] it was -6.45%; in assay [6], -6.85%.

`CC1=C(C(=O)CC(=O)Nc2ccc(Cl)c(Cl)c2)Sc2ccccc2N1`: the growth inhibition in assay [1] is 8.1%; in assay [2], 21.9%; in assay [3], -4.3%; in assay [4], 13.7%; in assay [5], 0.25%; in assay [6], 20.9%.

Turning to `Cc1ccc(/C(C#N)=C/c2ccccc2)cc1`, the growth inhibition in assay [1] is 32.8%; in assay [2] it was 26.4%; in assay [3] it was 21%; in assay [4], 19.6%; in assay [5] it was 18.8%; in assay [6], 9.65%.

For the molecule `FC12CCC(F)(CC1)CC2`, the growth inhibition is -7.85% in assay [1]; 20.1% in assay [2]; -7.5% in assay [3]; -13.9% in assay [4]; 7.6% in assay [5]; -2.55% in assay [6].

Consider `CCC(CC)C(=O)OC1CCCCC1C(C)C` (stereo unspecified), for which the growth inhibition was 6.8% in assay [1]; -3.5% in assay [2]; -0.2% in assay [3]; -13.6% in assay [4]; 3.05% in assay [5]; 0.35% in assay [6].

For `CC(=O)c1ccccc1NC(=O)C(=O)C(C(=O)c1ccccc1-c1ccccc1)C1OC(=O)c2ccccc21` (stereo unspecified), the growth inhibition in assay [1] was 25%; in assay [2] it was 2.95%; in assay [3], 8.3%; in assay [4], -49.8%; in assay [5], -1.35%; in assay [6] it was 11.3%.

Source of the values: PubChem BioAssay (NCI).
